Results taken from PubChem BioAssay (NCATS).
Records with an inconclusive call do not appear. The source made the active and inactive calls. Calls come from the whole dose curve; as a rule, active = well fitted curve in the direction sought with a large enough effect; inconclusive = small, poorly fitted or top-dose-only effect, or another doubt; inactive = no such curve, though single readings can be large; an effect the other way counts as inactive or inconclusive.

Assays:
[1] = qHTS of pediatric cancer cell lines to identify multiple opportunities for drug repurposing: Confirmatory screen for BT-37 cells (AID 1347117);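 note: viability measured after 48 h of compound exposure; nearly all actives have a fitted effect of over 55% in size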
How it was run: (§1)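 Viability after 48 h compound treatment at 37C, 500-1,000 cells/well, read as ATP luminescence with CellTiter-Glo. Primary screens used 11-point (MIPE, 0.78 nM-46 µM) or 8-point (NPC, 0.59 nM-46 µM) final concentrations; follow-up screens used 11-point dilutions.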

[2] = qHTS of pediatric cancer cell lines to identify multiple opportunities for drug repurposing: Confirmatory screen for TC32 cells (AID 1347118);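 note: cells exposed to compound for 48 h before the read; nearly all actives have a fitted effect of over 65% in size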
How it was run: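 Measured quantity: luminescence from CellTiter-Glo, reflecting metabolically active TC32 cells following 48 h of compound. Curves came straight from multi-point titrations, with 8 or 11 points in primary and 11 in confirmatory screening.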

[3] = qHTS of pediatric cancer cell lines to identify multiple opportunities for drug repurposing: Confirmatory screen for MG 63 (6-TG R) cells (AID 1347119); note: nearly all actives have a fitted effect of over 55% in size
How it was run: as §1

[4] = qHTS of pediatric cancer cell lines to identify multiple opportunities for drug repurposing: Confirmatory screen for U-2 OS cells (AID 1347122); note: nearly all actives have a fitted effect of over 65% in size
How it was run: as §1

[5] = qHTS of pediatric cancer cell lines to identify multiple opportunities for drug repurposing: Confirmatory screen for Rh41 cells (AID 1347123);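 note: 48 h compound exposure; nearly all actives have a fitted effect of over 60% in size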
How it was run: as §1

[6] = qHTS of pediatric cancer cell lines to identify multiple opportunities for drug repurposing: Confirmatory screen for RD cells (AID 1347124);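 note: cells exposed to compound for 48 h before viability readout; nearly all actives have a fitted effect of over 65% in size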
How it was run: as §1

[7] = qHTS of pediatric cancer cell lines to identify multiple opportunities for drug repurposing: Confirmatory screen for Rh18 cells (AID 1347125); note: nearly all actives have a fitted effect of over 55% in size
How it was run: as §1

[8] = qHTS of pediatric cancer cell lines to identify multiple opportunities for drug repurposing: Confirmatory screen for Rh30 cells (AID 1347126); note: nearly all actives have a fitted effect of over 55% in size
How it was run: as §1

[9] = qHTS of pediatric cancer cell lines to identify multiple opportunities for drug repurposing: Confirmatory screen for Saos-2 cells (AID 1347127); note: nearly all actives have a fitted effect of over 60% in size
How it was run: as §1

[10] = qHTS of pediatric cancer cell lines to identify multiple opportunities for drug repurposing: Confirmatory screen for control Hh wild type fibroblast cells (AID 1347121); note: nearly all actives have a fitted effect of over 70% in size
How it was run: as §1

Measured: Potency
Potency is the fitted concentration of half-maximal effect.

COc1cc2c(Oc3ccc(-c4cnc(Nc5ccc(F)cc5)n(C)c4=O)cc3F)ccnc2cc1OCCCN1CCOCC1
active: [1] 18.5 µM | [2] 2.93 µM | [3] 2.93 µM | [4] 4.65 µM | [5] 3.69 µM | [6] 11.7 µM | [7] 8.27 µM | [8] 4.65 µM | [9] 7.37 µM

O=C(Nc1cc(C(F)(F)F)cc(C(F)(F)F)c1)c1cc(Cl)ccc1O
active: [1] 1.85 µM | [2] 2.93 µM | [3] 0.928 µM | [10] 2.33 µM | [9] 1.65 µM

COC(=O)Nc1ccc(-c2nc(N3CCOCC3)c3cnn(C4CCN(Cc5cccnc5)CC4)c3n2)cc1
active: [1] 0.928 µM | [2] 1.31 µM | [3] 1.85 µM | [4] 11.7 µM | [5] 1.31 µM | [8] 5.85 µM

CN1CCN(Cc2ccc(NC(=O)Nc3ccc(Oc4cc(NC(=O)C5CC5)ncn4)cc3)cc2C(F)(F)F)CC1
active: [1] 0.369 µM | [2] 0.165 µM | [3] 2.61 µM | [4] 0.737 µM | [5] 0.233 µM | [6] 0.414 µM | [7] 0.369 µM | [8] 2.33 µM | [9] 0.369 µM

COc1cccc2c(NCc3ccccc3)nc(-n3c(N)nc4ccccc43)nc12
active: [1] 7.37 µM | [2] 7.37 µM | [3] 5.85 µM | [10] 9.27 µM | [8] 0.0465 µM | [9] 9.27 µM

CNC(=O)c1c(F)cccc1Nc1nc(Nc2cc3c(cc2OC)CCN3C(=O)CN(C)C)nc2[nH]ccc12
active: [1] 26.1 µM | [2] 0.522 µM | [3] 3.69 µM | [4] 0.928 µM | [5] 0.414 µM | [8] 0.585 µM | [9] 3.69 µM

CC[C@@]1(O)C(=O)OCc2c1cc1n(c2=O)Cc2cc3cc(O)ccc3nc2-1
active: [1] 0.0208 µM | [2] 0.0131 µM | [3] 0.0657 µM | [8] 0.585 µM | [9] 0.0465 µM

CCCCc1nc2cc(C=CC(=O)NO)ccc2n1CCN(CC)CC
active: [1] 1.85 µM | [2] 1.31 µM | [3] 1.31 µM | [4] 1.85 µM | [6] 2.33 µM | [7] 1.47 µM | [8] 3.69 µM | [9] 2.61 µM

O=c1[nH]nc(Sc2ncc([N+](=O)[O-])s2)n1-c1ccc2c(c1)OCCO2
active: [1] 16.5 µM | [2] 6.57 µM | [3] 11.7 µM | [4] 9.27 µM | [6] 9.27 µM | [8] 7.37 µM | [9] 8.27 µM

COc1cccc2nc(-c3cccs3)nc(NN3C(=O)C=C(C)C3=O)c12
active: [1] 1.04 µM | [2] 0.737 µM | [3] 2.93 µM | [4] 1.85 µM | [5] 0.827 µM | [6] 5.22 µM | [8] 3.69 µM | [9] 2.93 µM

CCn1nnc2c(N3CCOCC3)nc(-c3ccc(NC(=O)Nc4ccc(C(=O)N5CCN(C)CC5)cc4)cc3)nc21
active: [1] 0.329 µM | [2] 0.293 µM | [3] 0.293 µM | [6] 0.414 µM | [8] 0.928 µM | [9] 0.657 µM

COc1cc(Nc2ncc(F)c(Nc3ccc4c(n3)N(COP(=O)(O)O)C(=O)C(C)(C)O4)n2)cc(OC)c1OC
active: [1] 10.4 µM | [2] 5.85 µM | [3] 2.33 µM | [4] 4.14 µM | [5] 3.29 µM | [6] 16.5 µM | [8] 2.33 µM | [9] 7.37 µM

Cc1[nH]c2ccccc2c1CCNCc1ccc(C=CC(=O)NO)cc1
active: [1] 0.165 µM | [2] 0.117 µM | [3] 0.165 µM | [7] 0.165 µM | [9] 0.233 µM
inactive: [6]

CC(C)(O)c1cc2nc(-c3cnc(N)nc3)nc(N3CCOCC3)c2s1
active: [1] 1.65 µM | [2] 0.827 µM | [3] 0.369 µM | [7] 1.65 µM | [9] 1.65 µM

O=C(C=Cc1cccc(S(=O)(=O)Nc2ccccc2)c1)NO
active: [1] 1.7 µM | [2] 0.759 µM | [3] 2.69 µM | [4] 2.4 µM | [6] 5.37 µM | [7] 1.91 µM | [8] 5.37 µM | [9] 1.91 µM

CN(C)Cc1c(C(=O)NCCOc2ccc(C(=O)NO)cc2)oc2ccccc12
active: [1] 1.17 µM | [2] 0.737 µM | [3] 1.47 µM | [4] 0.657 µM | [6] 1.65 µM | [7] 0.827 µM | [8] 1.65 µM | [9] 1.47 µM

Cc1[nH]nc2ccc(-c3cncc(OC[C@@H](N)Cc4ccccc4)c3)cc12
active: [1] 2.93 µM | [2] 2.93 µM | [3] 3.69 µM | [10] 23.3 µM | [7] 8.27 µM | [8] 47.9 µM | [9] 4.65 µM

CC(=O)OCC(=O)[C@@]1(O)[C@H](C)C[C@H]2[C@@H]3C=C(C)C4=Cc5c(cnn5-c5ccccc5)C[C@]4(C)[C@@H]3[C@@H](O)C[C@@]21C
active: [1] 13.1 µM | [2] 4.14 µM | [3] 18.5 µM | [4] 9.27 µM | [5] 13.1 µM | [6] 9.27 µM | [8] 16.5 µM | [9] 14.7 µM

CCn1cc(-c2ccnc3[nH]c(-c4cccc(CN(C)C)c4)cc23)c(-c2ccc(NC(=O)N(C)C)cc2)n1
active: [1] 5.22 µM | [2] 0.0465 µM | [3] 1.85 µM | [5] 1.85 µM | [6] 1.04 µM | [8] 0.293 µM | [9] 16.5 µM

C=CC(=O)Nc1cccc(Oc2nc(Nc3ccc(N4CCN(C)CC4)cc3OC)ncc2Cl)c1
inactive: [10]
active: [1] 20.8 µM | [2] 14.7 µM | [3] 23.3 µM | [8] 13.1 µM | [9] 23.3 µM

O=C(Cc1ccc(-c2ccc(OCCN3CCOCC3)cc2)cn1)NCc1ccccc1
active: [1] 0.147 µM | [2] 0.117 µM | [3] 0.0827 µM | [4] 0.369 µM
inactive: [7] | [8]

Cn1c(=O)n(-c2ccc(C(C)(C)C#N)cc2)c2c3cc(-c4cnc5ccccc5c4)ccc3ncc21
active: [1] 1.17 µM | [2] 0.827 µM | [3] 0.369 µM | [4] 2.93 µM | [5] 2.33 µM | [8] 2.33 µM

CC(=O)Nc1nc(C)c(-c2ccc(Cl)c(S(=O)(=O)NCCO)c2)s1
active: [1] 18.5 µM | [2] 7.37 µM | [3] 2.33 µM | [4] 14.7 µM | [5] 5.85 µM | [8] 14.7 µM | [9] 16.5 µM

O=C(Nc1ncc(-c2cc(C(F)F)nn2-c2c(Cl)cccc2Cl)s1)C1CC1
active: [1] 1.04 µM | [2] 0.369 µM | [3] 0.329 µM | [4] 1.04 µM | [5] 0.928 µM | [6] 0.827 µM | [8] 13.1 µM | [9] 0.465 µM

CNC(=O)CN1CCC(Oc2cc3c(Nc4cccc(Cl)c4F)ncnc3cc2OC)CC1
active: [1] 0.928 µM | [2] 1.04 µM | [8] 10.4 µM
inactive: [3] | [10]

Nc1ccccc1NC(=O)c1ccc(CNC(=O)OCc2cccnc2)cc1
active: [1] 3.02 µM | [2] 3.02 µM | [3] 2.4 µM | [4] 0.135 µM | [6] 13.5 µM | [7] 7.59 µM | [8] 19.1 µM | [9] 2.14 µM

COc1c(OCCCN2CCOCC2)ccc2c3n(c(=NC(=O)c4cnc(N)nc4)nc12)CCN3
inactive: [4]
active: [1] 6.44 µM | [2] 1.02 µM | [3] 0.229 µM | [7] 0.644 µM | [8] 0.456 µM | [9] 0.644 µM

C[C@@H](Oc1cc(-n2cnc3ccc(CN4CCN(C)CC4)cc32)sc1C(N)=O)c1ccccc1C(F)(F)F
active: [1] 0.24 µM | [2] 0.0537 µM | [3] 0.0603 µM | [10] 42.7 µM | [7] 47.9 µM | [8] 13.1 µM

Cc1c(CN2CCN(S(C)(=O)=O)CC2)sc2c(N3CCOCC3)nc(-c3cnc(N)nc3)nc12
active: [1] 2.08 µM | [2] 0.737 µM | [3] 0.329 µM | [7] 1.04 µM | [9] 1.31 µM

Cc1nc(N)ncc1-c1nc(N2CCOCC2)c2sc(C(C)(C)O)cc2n1
active: [1] 8.27 µM | [2] 2.33 µM | [3] 0.465 µM | [6] 1.17 µM | [7] 1.65 µM | [8] 0.737 µM | [9] 1.47 µM

C[C@@H](Oc1cc(-c2cnn(C3CCNCC3)c2)cnc1N)c1c(Cl)ccc(F)c1Cl
active: [1] 20.8 µM | [2] 4.65 µM | [3] 13.1 µM | [7] 18.5 µM | [8] 7.37 µM | [9] 13.1 µM

CC(C)[C@H](C(=O)Nc1ccc(C(=O)NO)cc1)c1ccccc1
active: [1] 1.04 µM | [2] 0.737 µM | [3] 0.657 µM | [4] 0.657 µM | [5] 1.17 µM | [6] 1.65 µM | [8] 2.33 µM | [9] 1.85 µM

CS(=O)(=O)N1CCN(Cc2cc3nc(-c4cccc5[nH]ncc45)nc(N4CCOCC4)c3s2)CC1
active: [1] 15.1 µM | [2] 1.35 µM | [5] 0.851 µM | [7] 1.07 µM | [8] 1.07 µM

COc1ccc(-c2cc3c(C)nc(N)nc3n(C3CCC(OCCO)CC3)c2=O)cn1 (stereo not drawn)
not listed: [2] | [5] | [7]
inactive: all other assays above

COc1cc2c(NC3CCN(C(C)C)CC3)nc(C3CCCCC3)nc2cc1OCCCN1CCCC1
active: [1] 26.1 µM | [2] 4.14 µM | [6] 26.1 µM
inactive: [10] | [4] | [8]

NCC(=O)Nc1ccc(-n2nc(C(F)(F)F)cc2-c2ccc3c(ccc4ccccc43)c2)cc1
active: [1] 2.93 µM | [2] 1.47 µM | [4] 0.0261 µM | [6] 5.22 µM | [7] 2.61 µM | [9] 3.29 µM

CN(C)CCCN=c1c2ccccc2n(C)c2[nH]c(=O)n(C)c(=O)c12
inactive: [3] | [10] | [4] | [9]
active: [1] 18.5 µM | [5] 23.3 µM
